Bioassay records deposited in PubChem BioAssay by National Center for Advancing Translational Sciences (NCATS).
Most compounds without a hit are left out; they make up all but 8.1% or so of the library.
Epigenetic derep: derepresses silenced GFP reporter in murine cells; AID 1865; 0.2% of 280,000 active; murine LDR cells, GFP reporter derepression, 30 h; Potency, µM (top dose mostly 53.9 µM), hits mostly activators; note: nearly all actives have a fitted effect of over 60% in size
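Murine LDR cells bearing a silenced CMV-driven GFP reporter were exposed to compound for 30 h at 37 C. After PBS washes, GFP-positive cells (20-120 um objects) counted by laser-scanning microplate cytometry.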
Sfp PPTase inh: inhibitors of Bacillus subtilis Sfp phosphopantetheinyl transferase; 3.5% of 310,000 active; Potency, µM, usual class: inhibitors; Q9F4F7; Biochemical Sfp PPTase activity, qHTS;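 note: the enzyme is Sfp with the accession as filed and its product quenches rhodamine fluorescence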
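After 15 min at room temperature with compound, 15 nM Sfp received 5 uM rhodamine-CoA plus 12.5 uM BHQ-2-ybbR (50 mM Hepes pH 7.6, 10 mM MgCl2). Rate came from the fluorescence difference over 30 min, ex 525/em 598 nm.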
RORgamma inh: inhibitors of mouse ROR gamma transcriptional activity | AID 2551 | Drosophila S2 Gal4-RORgamma UAS-luciferase reporter, 20 h | Potency, µM (top dose mostly 53.6 µM), usual class: inhibitors | 5.4% of 310,000 active; note: nearly all actives have a fitted effect of over 60% in size
Target sequence (P51450 whole entry, looked up, the tested form may be a part): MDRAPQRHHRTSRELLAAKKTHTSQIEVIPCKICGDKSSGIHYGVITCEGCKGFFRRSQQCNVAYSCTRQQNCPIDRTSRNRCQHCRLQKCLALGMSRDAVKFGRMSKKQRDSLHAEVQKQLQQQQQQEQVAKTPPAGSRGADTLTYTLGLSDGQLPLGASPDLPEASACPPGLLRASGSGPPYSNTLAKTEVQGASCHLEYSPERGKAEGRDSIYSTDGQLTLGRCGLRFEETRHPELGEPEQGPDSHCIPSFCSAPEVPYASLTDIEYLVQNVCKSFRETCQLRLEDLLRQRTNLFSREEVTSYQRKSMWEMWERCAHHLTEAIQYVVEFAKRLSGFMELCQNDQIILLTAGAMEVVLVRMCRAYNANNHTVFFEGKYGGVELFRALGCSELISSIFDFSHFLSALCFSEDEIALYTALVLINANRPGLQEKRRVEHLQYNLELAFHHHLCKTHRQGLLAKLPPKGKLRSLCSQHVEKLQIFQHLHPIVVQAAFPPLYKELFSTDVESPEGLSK
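In this cell-based reporter format, copper sulfate (700 uM final) drives Gal4–ROR gamma fusion expression from a metallothionein promoter in Drosophila Schneider cells; compounds preincubated 1 hr, reporter read after 20 hr at ambient temperature.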
VP16 counter: inhibits Gal4-VP16 luciferase reporter, ROR gamma counter-screen. Drosophila S2 Gal4-VP16 UAS-luciferase, luminescence, 20 h. Potency, µM (doses to about 53.6 µM), actives largely listed as inhibitors. 3.5% of 310,000 active;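 note: Gal4-VP16 expression switched on by copper sulfate through the metallothionein promoter; nearly all actives have a fitted effect of over 50% in size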
ClpP mod: qHTS Assay for Activators of ClpP | ATP-dependent Clp protease proteolytic subunit (Bacillus subtilis (strain 168)), P80244 | purified B. subtilis ClpP, FRET peptide cleavage, 20 min | Potency, µM (doses to about 57.5 µM) | 1.9% of 340,000 active | AID 651965, 2013; active = well fitted falling curve with a large enough effect; inconclusive = small, poorly fitted or top-dose-only effect; inactive = no such curve, though single readings can be large or run the other way; note: the source files actives as falling curves though it sought activators and does not explain the sign; nearly all actives have a fitted effect of over 65% in size
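Buffer: 100 mM Tris/HCl pH8, 100 mM KCl, 0.05% low protease BSA, 2.5% glycerol, 0.01% Tween-20. ClpP 10 microg/mL final; 20 min RT; delta FRET normalized to ADEP and DMSO controls.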
PINK1 modulator: modulators of PINK1 expression. 0.2% of 410,000 active. Potency, µM (highest dose often 76.6 µM), actives largely listed as activators. PINK1 immunofluorescence, high-content cytometry, 24 h; active = well fitted activation curve with a large enough effect; inconclusive = small, poorly fitted or top-dose-only effect; cell line not stated here; note: nearly all actives have a fitted effect of over 65% in size
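PINK1 protein, normally rapidly degraded, was detected by immunofluorescence after 24 hour compound treatment of a stable cell line. Titration data (5 concentrations) came from laser-scanning cytometry, with CCCP-treated wells as controls.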
Each line names hits and unclear results; the compound was inactive in the other large screens. Unless noted, calls come from the whole dose curve; as a rule, active = well fitted curve in the direction sought with a large enough effect; inconclusive = small, poorly fitted or top-dose-only effect, or another doubt; inactive = no such curve, though single readings can be large; an effect the other way counts as inactive or inconclusive.

CC(=O)Nc1ccccc1C(=O)N1CC2(C)CC1CC(C)(C)C2 (stereo not drawn)	none
O=[N+]([O-])c1ccc(Cl)c(S(=O)(=O)/N=C(/Sc2ccc(Br)cc2)c2ccccc2)c1	none (no result: Epigenetic derep, Sfp PPTase inh, RORgamma inh, VP16 counter)
COc1ccc(NC(=S)N2CCN(c3ccccn3)CC2)cc1	none
Cc1cccc(NC(=O)CN2C(=O)C(c3ccccc3)=NC23CCC(C)CC3)c1 (stereo not drawn)	none (no result: Sfp PPTase inh, RORgamma inh, VP16 counter)
CCC(=O)NC(=S)Nc1ccccc1C(F)(F)F	ClpP mod 31.6µM (no result: Epigenetic derep, Sfp PPTase inh, RORgamma inh, VP16 counter)
C=CCSc1nsc(NC(=O)Nc2ccc(F)cc2)n1	RORgamma inh inconclusive, VP16 counter 3.5µM, PINK1 modulator inconclusive (no result: Epigenetic derep, ClpP mod)
Cn1c(CSCc2ccc(Cl)cc2)n[nH]c1=S	RORgamma inh 2.8µM, VP16 counter 13µM (no result: ClpP mod)
O=[N+]([O-])c1ccc2nc(-c3ccccc3)[nH]c2c1	none
Cc1nn(Cc2cccc(C(=O)Nc3ccn(Cc4ccccc4F)n3)c2)c(C)c1[N+](=O)[O-]	Sfp PPTase inh 22.4µM, PINK1 modulator inconclusive
Cc1nc(C(=O)NNC(=O)c2ccccc2)c(C(F)(F)F)o1	Sfp PPTase inh 45µM, RORgamma inh 11µM (no result: ClpP mod)
N#Cc1c(N)nc2c(c1-c1ccncc1)CCCCC2	ClpP mod 22µM
Cc1ccc(/C=C/c2nc3ccccc3[nH]2)cc1	none (no result: Sfp PPTase inh, RORgamma inh, VP16 counter)
COc1ccc(C(=O)NNC(=O)c2ccccn2)cc1	RORgamma inh 7.1µM, VP16 counter 5.6µM
Cc1nn(Cc2ccc(Cl)cc2)c(C)c1NC(=O)CCCn1nc(C)c([N+](=O)[O-])c1C	none
Cc1cc(C(=O)N2CCN(S(=O)(=O)c3ccccc3F)CC2)c(C)o1	RORgamma inh 13µM (no result: ClpP mod)
COc1ccc(/C=N/Nc2nc(C)nc(N)n2)cc1	none (no result: Epigenetic derep)
O=C(NCC1CCCO1)NC12CC3CC(CC(C3)C1)C2 (stereo not drawn)	none
COC(=O)c1cc2c(C)c(C)c3ccccn3c-2c1C(=O)OC	Epigenetic derep inconclusive
N/C(=N\OC(=O)c1csnn1)c1ccc(C(F)(F)F)cc1	Sfp PPTase inh 56µM (no result: ClpP mod)
COc1ccc(N2CCN(C(c3ccccc3F)c3sc4nc(-c5ccco5)nn4c3O)CC2)cc1 (stereo not drawn)	none (no result: Sfp PPTase inh, RORgamma inh, VP16 counter)
CCOc1ccc(-c2c(C(=O)N/N=C/c3ccc(C)s3)nnn2-c2nonc2N)cc1	RORgamma inh 2.2µM, VP16 counter 2.8µM (no result: Epigenetic derep)
CCCc1cc(C(=O)Nc2c(C)nn(Cc3c(Cl)cccc3Cl)c2C)no1	none (no result: Sfp PPTase inh, RORgamma inh, VP16 counter)
CCOc1ccc(-c2cc3c(=O)n(CC(=O)NCc4ccc(F)cc4)ccn3n2)cc1	none (no result: Sfp PPTase inh, RORgamma inh, VP16 counter)
c1ccc(OCc2nc(-c3ccccc3)no2)cc1	RORgamma inh inconclusive
CCCCC(=O)Nc1ccc(NC(=S)NC(=O)c2ccco2)cc1OC	Sfp PPTase inh inconclusive (no result: ClpP mod)
COc1ccc(-n2c(CCc3ccccc3)n[nH]c2=S)cc1	RORgamma inh 5µM
O=P(Cc1ccccc1)(c1ccccc1)c1ccccc1	none
NNC(=O)c1cc(O)c(O)c(O)c1	Sfp PPTase inh 32µM (no result: ClpP mod)
N#Cc1cccc(NC(=O)CCNS(=O)(=O)c2ccc3c(c2)CCN3C(=O)C2CC2)c1	none (no result: Sfp PPTase inh, RORgamma inh, VP16 counter)
CCN(CC(=O)Nc1ccccc1-c1ccccc1)Cc1nc2ccccc2c(=O)[nH]1	RORgamma inh 4.5µM, VP16 counter inconclusive
Cc1cc(C)n(-c2nc3cc(Cl)ccc3nc2N2CCN(c3cccc(C)c3C)CC2)n1	none (no result: Sfp PPTase inh, RORgamma inh, VP16 counter)
COc1ccccc1C(=O)Nc1sc(C(=O)N2CCCC2)c(C)c1C#N	RORgamma inh 4µM, VP16 counter 7.9µM (no result: ClpP mod)
CSCc1cc(N(C)c2ccccc2)nc(-c2ccccn2)n1	Sfp PPTase inh inconclusive, RORgamma inh 0.56µM, VP16 counter 3.2µM (no result: Epigenetic derep)
COc1c([N+](=O)[O-])c(=O)n(-c2ccccc2)c2ccccc12	Sfp PPTase inh 17.8µM
